# “And” between values parts separate entries of the source, which are not always exact repeats. Identical values can stand only once. Results filed as inconclusive are left out. The source made the active and inactive calls. Calls follow the shape of the dose curve; as a rule, active = well fitted inhibition curve with a large enough effect in the signal ratio in the repeat runs (not every such curve was filed as active); inconclusive = weak or mixed curves; inactive = flat fitted curve, though single readings scatter; the % refers to the signal ratio.
# Target: Progesterone receptor (Homo sapiens) (UniProt P06401)
# Assay: qHTS assay to identify small molecule antagonists of the progesterone receptor (PR) signaling pathway (AID 1346795)
# Settings: PR-UAS-bla HEK293T, beta-lactamase FRET ratio, 16 h; series mostly up to 92.4 µM
# From the text: National Center for Advancing Translational Sciences [NCATS]
# NIH Chemical Genomics Center [NCGC]
# U.S. Environmental Protection Agency [EPA]
# National Institutes of Environmental Health Sciences [NIEHS]
# National Toxicology Program [NTP]
# U.S. Food and Drug Administration [FDA]
# Progesterone receptor (PR), a nuclear hormone receptor, plays an important role in development, metabolic homeostasis and reproduction. […] Endocrine disrupting chemicals (EDCs) and their interactions with steroid hormone receptors like PR causes disruption of normal endocrine function. To identify the compounds that inhibit PR signaling, a PR-UAS-bla GripTite cell line i.e. PR-UAS-bla HEK293T (Invitrogen, Carlsbad, CA, USA) containing a beta-lactamase reporter gene under the control of an Upstream Activator Sequence (UAS) was used to screen Tox21 10K compound library.
# Tox21 Assay Protocol Summary:
# PR-UAS-bla HEK293T cells were dispensed at 3,000 cells/4 uL of assay medium containing 2% charcoal stripped FBS per well into black wall/clear-bottom 1536-well plates using a Multidrop Combi (ThermoFisher Scientific, Waltham, MA) dispenser. After the assay plates were incubated at a 37C and 5% CO2 for 6 hr, 23 nL of compounds dissolved in DMSO, positive controls or DMSO only was transferred to the assay plate by a Pintool station (Kalypsys, San Diego, CA), followed by addition of 1 uL (1nM as final concentration) of Promegestone (R5020) in assay medium using a BioRAPTR FRD (Flying Reagent Dispenser, Aurora Discovery, San Diego, CA). The plates were incubated at 37C and 5% CO2 for 16 hr. Then 1 uL of LiveBLAzer B/G FRET substrate was added using a FRD. After the plates were incubated at room temperature for 2 hours, fluorescence intensity was measured by an Envision plate reader (PerkinElmer, Shelton, CT).
# Potency is read from the fitted curve at half-maximal effect.
# Sequence of Progesterone receptor (Homo sapiens) (P06401 whole entry, looked up): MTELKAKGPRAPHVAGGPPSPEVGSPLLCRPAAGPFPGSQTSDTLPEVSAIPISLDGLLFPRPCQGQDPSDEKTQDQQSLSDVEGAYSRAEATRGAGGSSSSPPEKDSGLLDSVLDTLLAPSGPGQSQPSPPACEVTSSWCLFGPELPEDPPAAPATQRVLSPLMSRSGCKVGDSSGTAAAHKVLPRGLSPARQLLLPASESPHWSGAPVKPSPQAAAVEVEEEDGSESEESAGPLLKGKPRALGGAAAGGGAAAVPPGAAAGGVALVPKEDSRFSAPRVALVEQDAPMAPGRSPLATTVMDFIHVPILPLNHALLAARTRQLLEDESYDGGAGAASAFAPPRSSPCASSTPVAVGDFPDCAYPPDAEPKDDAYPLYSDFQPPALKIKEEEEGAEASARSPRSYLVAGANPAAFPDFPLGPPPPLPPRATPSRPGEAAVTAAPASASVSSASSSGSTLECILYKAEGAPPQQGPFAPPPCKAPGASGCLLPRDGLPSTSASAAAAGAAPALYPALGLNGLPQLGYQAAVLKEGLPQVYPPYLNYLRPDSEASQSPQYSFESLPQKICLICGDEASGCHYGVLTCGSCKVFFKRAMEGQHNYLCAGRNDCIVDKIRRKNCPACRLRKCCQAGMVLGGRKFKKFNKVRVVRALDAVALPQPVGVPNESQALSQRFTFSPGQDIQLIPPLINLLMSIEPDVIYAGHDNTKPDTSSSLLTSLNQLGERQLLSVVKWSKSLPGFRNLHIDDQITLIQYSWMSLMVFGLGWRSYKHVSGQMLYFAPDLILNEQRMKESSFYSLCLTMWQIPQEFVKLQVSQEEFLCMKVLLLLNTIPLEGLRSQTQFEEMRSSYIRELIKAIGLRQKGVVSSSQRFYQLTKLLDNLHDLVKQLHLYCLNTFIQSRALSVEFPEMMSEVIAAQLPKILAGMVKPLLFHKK
row,Structure (SMILES),Potency
1,CCN(CC)C(=O)Cl,inactive
2,Oc1c(I)cc(I)cc1I,30.6 µM (active)
3,CN1CSC(=S)N(C)C1,19.2 µM (active) and 8.61 µM (active)
4,CCOC(=O)C(O)(c1ccc(Cl)cc1)c1ccc(Cl)cc1,13.8 µM (active) and 13.7 µM (active)
5,c1ccc2c(c1)Sc1ccccc1N2CC1CN2CCC1CC2 (configuration not stated),26.6 µM (active)
6,OC(Cc1ccccc1Cl)(Cn1[nH]cnc1=S)C1(Cl)CC1 (configuration not stated),24.3 µM (active)
7,CNC(=O)Oc1cc(C)c(SC)c(C)c1,27.3 µM (active)
8,CC1COC(Cn2cncn2)(c2ccc(Oc3ccc(Cl)cc3)cc2Cl)O1 (configuration not stated),24.3 µM (active)
9,Clc1ccccc1-c1ccccc1Cl,inactive
10,O=C1C(I)=CC(=C(c2cc(I)c(O)c(I)c2)c2ccccc2C(=O)O)C=C1I,29.8 µM (active)
11,O=[N+]([O-])c1c(Cl)c(Cl)cc(Cl)c1Cl,inactive
12,O=S(=O)(C(Cl)(Cl)Cl)C(Cl)(Cl)Cl,inactive

# Source: PubChem BioAssay (Tox21)
